According to PubChem BioAssay (NCI):
The panel holds about 83,000 compounds, 20% with a hit somewhere; the sample as a whole holds those more often.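 96-well plates, one dose, 48 hours. Percent growth reported; active if below 10.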 A number with no mark means an inactive call. Activity calls are given as the source filed them.

What follows are compounds tested on HL-60(TB) leukemia (assay: NCI-60 one-dose screen, 48 h (100 = growth as untreated, 0 = no growth, -100 = all killed)). Details: 10 µM unless noted.

SMILES | growth
N#C/C(=C\c1ccc(-c2ccccc2F)o1)c1nc(-c2ccco2)cs1 | 91.2%
CN1C(=O)/C(=C2\SC(=Nc3ccccc3)N(Nc3ccccc3)C2=O)c2ccccc21 | 108%
CCN(CC)Cc1cc(Nc2c3ccccc3nc3cc(Cl)ccc23)ccc1O | -37.5% (active)
CCN(CC)c1ccc(C(=C2C=CC(=[N+](CC)Cc3cccc(S(=O)(=O)O)c3)C=C2)c2ccc(N(CC)Cc3cccc(S(=O)(=O)O)c3)cc2)cc1 | -22.2% (active)
